# In the library only some 4.2% were active in any assay of this set; here they are far more common.
# V-ATPase pH: yeast V-ATPase proton transport regulation by pHLuorin. S. cerevisiae, pHLuorin cytosolic pH fluorescence. AID 504577. response, % at 10 µM. 0.37% of 350,000 active; in the data active means response mostly above about 7.3%, no sharp cut-off; inactive means mostly below about 5.4%; further: actives read high
# NALP1 yeast inh: blocks the NALP1 inflammasome reconstituted in yeast; S. cerevisiae NALP1/ASC/caspase-1 growth, X-gal OD620, 72 h; inhibition, % at 10 µM; 0.61% of 280,000 active; AID 2071; in the data active means inhibition mostly above about 24%, no sharp cut-off; inactive means mostly below about 32%
# tim23-1 inh: inhibits growth of tim23-1 mutant yeast. S. cerevisiae tim23-1 growth, BacTiter-Glo luminescence, 24 h. inhibition, % at 20 µM. 1.3% of 330,000 active. AID 463212;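 active means growth inhibition of the mutant yeast at or above 50%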;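 further: temperature-sensitive mutant grown at 25 °C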
# TIM10 inh: inhibits growth of TIM10 yeast strain; S. cerevisiae TIM10 strain growth, BacTiter-Glo luminescence, 24 h; inhibition, % at 10 µM; 1.4% of 330,000 active; AID 463195;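 active means inhibition of 40% or more at the single tested concentration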;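 further: wild-type TIM10 isogenic control strain grown at permissive 25 °C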
# NALP3 yeast inh: blocks the NALP3 inflammasome reconstituted in yeast; Yeast reconstituted NLRP3/ASC/caspase-1, beta-gal luminescence, 24 h; inhibition, % at 10 µM; 0.39% of 330,000 active; AID 2825;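 active means inhibition of 50% or more; inactive means inhibition below 50%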
# tim10-1 inh: tim10-1 yeast growth inhibition. S. cerevisiae tim10-1 ts strain growth, BacTiter-Glo, 24 h. 2.2% of 330,000 active. AID 463190. inhibition, % at 20 µM;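 active means inhibition of at least 40%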;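 further: mutant grown at 25 °C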
# Numbers stand for hits; – = inactive; · = not tested or not shown.
SMILES,V-ATPase pH,NALP1 yeast inh,tim23-1 inh,TIM10 inh,NALP3 yeast inh,tim10-1 inh
Cc1ccc(S(=O)(=O)/N=C2\C=C(Nc3cccc(C(=O)O)c3)C(=O)c3ccccc32)cc1,–,–,–,–,–,–
Cc1nc2ccccc2c(=O)n1/N=C/c1cn[nH]c1-c1ccccc1,–,41,–,–,–,–
Cc1c(Br)cccc1NC(=O)c1sccc1-n1cccc1,–,44,–,–,–,–
C=CCNc1nc(Nc2cc(Cl)ccc2OC)nc(OC)n1,–,25,–,–,–,–
Cc1[nH]c(-c2ccco2)nc1C(=O)O,23,–,–,–,–,–
N=c1c2c(ncn1Cc1ccco1)Oc1ccc3ccccc3c1C2c1ccccc1 (stereo unspecified),–,57,–,–,–,–
Cc1nc2c(O)cccc2cc1CO,–,36,–,–,–,–
Cc1ccc(-c2nn(C(C)(C)C)c3ncnc(NS(=O)(=O)c4ccc([N+](=O)[O-])cc4)c23)cc1,–,–,–,–,–,–
N#C/C(=N\Nc1cccc(C(F)(F)F)c1)C(=O)c1ccsc1,–,40,–,–,–,–
CC(C)c1ccc(NC(=O)C2C3C=CC4(O3)C2C(=O)N(CCCN2CCCCC2)C4C(=O)NC2CCCCC2)cc1 (stereo unspecified),–,–,–,–,–,–
Cc1ccc(CC2(c3ccccc3)NC(=O)NC2=O)cc1 (stereo unspecified),15,·,·,·,·,·
O=C(CN1CCN(Cc2ccccc2)CC1)N1CCCc2ccccc21,–,–,–,–,–,–
CCCCn1nnc(NC(=O)c2sc3cc(Cl)ccc3c2Cl)n1,–,–,–,–,–,–
COc1ccc(COCC(O)CN2CCN(S(=O)(=O)c3c(F)cccc3F)CC2)cc1OC (stereo unspecified),–,·,·,·,·,·
Cc1cccc(NC(=O)COC(=O)c2nn(-c3ccccc3C(F)(F)F)cc2O)c1C,–,·,·,·,·,·
CCn1cc(C(=O)OCC(=O)Nc2ccc(C(C)C)cc2)c(=O)c2ccc(C)nc21,–,25,–,–,–,–
COc1ccc(-n2c(C)c([N+](=O)[O-])c3ccc(O)c(CN(C)C)c32)cc1,–,24,–,–,–,–
CCOc1cc(-c2nc(-c3ccc(C)nc3OC)no2)cc(OCC)c1OCC,–,27,·,·,·,·
COC(=O)c1cc(S(=O)(=O)NCc2ccccc2)cn1C,–,–,–,–,–,–
O=C(CSc1nn(-c2ccc(F)cc2)c(=S)s1)NCC1CCCO1 (stereo unspecified),–,–,–,–,–,–
CCn1c(SCC(=O)Nc2cc(C)on2)nnc1-c1ccco1,–,39,–,–,–,–
O=C(NCC1COc2ccccc2O1)C1CCCN(S(=O)(=O)c2cccc3nsnc23)C1 (stereo unspecified),–,–,–,–,–,–
O=C(Cc1ccc(F)cc1)Nc1ccccc1Sc1ccccc1,16,–,–,–,–,–
CN1CCN(CCC(=O)N2c3ccccc3Sc3ccc(C(F)(F)F)cc32)CC1,–,–,–,–,–,–
CC(C)C(C(=O)Nc1ccc(S(=O)(=O)N2CCOCC2)cc1)N1C(=O)c2ccccc2C1=O (stereo unspecified),–,43,–,–,–,–
SMILES,V-ATPase pH,NALP1 yeast inh,tim23-1 inh,TIM10 inh,NALP3 yeast inh,tim10-1 inh
O=C(OCc1nc2ccccc2s1)c1ccc(Br)o1,–,–,–,–,–,–
CC(C)c1ccc(N(CC(=O)Nc2ccc(S(=O)(=O)N3CCOCC3)cc2)S(C)(=O)=O)cc1,–,–,–,–,–,–
CC(=O)NC1=NC(=O)/C(=C/c2cn(C(C)=O)nc2-c2ccccc2)S1,–,–,–,–,–,–
CC1=C(C)/C(=N\OC(=O)/C=C/c2ccccc2)C=CC1=O,–,–,–,–,–,–
CC(CCc1ccco1)NC(=O)Cn1nc(Cc2ccncc2)c2ccccc2c1=O (stereo unspecified),–,–,–,–,–,–
COc1ccc(/C=C2\SC(=S)N(CC(=O)NC3CCS(=O)(=O)C3)C2=O)cc1 (stereo unspecified),–,–,–,–,–,–
O=C1C(=O)N(CCCN2CCOCC2)C(c2ccc(Cl)cc2)/C1=C(\O)c1ccc2c(c1)OCCO2 (stereo unspecified),–,–,–,–,–,–
Cc1ccnc(NC2CCCCC2)c1,–,21,–,–,–,–
COc1cc2[nH]c3ccccc3c2cc1C,–,22,–,–,–,–
Cc1ccc(-n2c(Cl)c(Cl)nc(Cl)c2=O)cc1,–,124,·,·,·,·
CCC(C)(C)c1ccc(OCCCC[n+]2cccc(C)c2)c(C(C)(C)CC)c1,–,33,·,·,·,·
CC[C@@]12C(=O)N(c3ccc(OC)cc3)C(=O)N1[C@H](c1ccc(Cl)cc1)[C@@H]1C(=O)N(C3CCCCC3)C(=O)[C@@H]12,–,–,–,–,–,–
CSCCC(NC(=O)c1ccccc1)c1nc(-c2ccccc2)no1 (stereo unspecified),·,–,–,–,–,–
Cc1ccc(/C=C/c2ccc(=O)n(Cc3ccccc3Cl)n2)cc1,–,37,–,–,–,–
CN(C)c1ccc(/C=N/n2c(-c3cccnc3)n[nH]c2=S)cc1,·,–,–,–,–,–
O=C(CCl)NNC(=O)c1c(O)c2ccccc2[nH]c1=O,–,–,–,–,–,–
O=C(CN1CCN(C2CCCCC2)CC1)Nc1cccc2ccccc12,–,–,–,–,–,–
COc1ccc(/C=C/C(=O)CCC(=O)O)cc1,–,–,–,–,–,–
CCOC(=O)CNC(=O)CSc1nc(C)cc(C)c1C#N,–,37,–,–,–,–
CC(C)N(Cc1nccn1C)C(=O)CC1C(=O)NCCN1Cc1ccc(F)c(F)c1 (stereo unspecified),–,–,–,–,–,–
CC(C)N(C(=S)Nc1cc(S(=O)(=O)N2CCOCC2)ccc1Cl)c1ccccc1,–,59,–,–,–,–
CCC(=O)NCc1ccc(-c2nc3ncccc3o2)cc1,–,–,–,–,–,–
COc1cc(C(C2C(=O)CC(C)(C)CC2=O)C2C(=O)CC(C)(C)CC2=O)ccc1O,–,–,–,–,–,–
CS(=O)(=O)N(CC(=O)N1CCCCCC1)Cc1ccc(Cl)cc1,–,–,–,–,–,–
CCOc1ccccc1NC(=O)C(CC(C)C)NC(=O)C1CCC(C)CC1 (stereo unspecified),–,43,–,–,–,–
CCCN(CC(=O)Nc1ccccc1C)C(=O)c1ccc2ccccc2n1,–,·,–,–,–,–
Cc1noc(C)c1S(=O)(=O)N1CCC(C(=O)NC2CCN(Cc3ccccc3)CC2)CC1,–,39,–,–,–,–
O=C(O)CNC(=S)N(Cc1ccccc1Cl)C1CCCCC1,–,–,–,–,–,–
CCCCC(=O)N/N=C/c1ccc(-c2ccc([N+](=O)[O-])cc2)o1,–,–,–,–,–,–
CC(=O)NC1(c2ccccc2)CCN(c2cc(C)nc(-c3ccccc3)n2)CC1,–,40,–,–,–,–
